KCNQ2 block: rat KCNQ2 potassium channel inhibitors, primary screen, cell-based, CHO-K1, FluxOR thallium flux, B-score. 20 min; stronger effect = lower value. B-score at 10 µM. actives 1.1% (n = 310,000);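 active = fluorescence ratio B-score at most minus 3 library SDs, with starting brightness B-score within 2 library SDs, cut at about -5.5 in these data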
KCNQ2 enhance: potentiators of rat KCNQ2 potassium channel; Potassium voltage-gated channel subfamily KQT member 2 (Rattus norvegicus), O88943; CHO-K1 KCNQ2, FluxOR thallium flux fluorescence; stronger effect = higher value; B-score at 10 µM; actives 0.54% (n = 310,000); AID 2239, 2010;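 active = fluorescence ratio B-score at least 3 SD of library B-scores, with initial fluorescence B-score within 3 of them, cut at about 5.3 in these data; same plate scores as AID 2156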;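 note: B-score of peak minus minimum over baseline fluorescence ratio after K+ and Tl+ stimulus; positive B-score means potentiation of KCNQ2 with more thallium influx and brighter signal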
A number is an active result; . = inactive; / = no result given. An excerpt weighted towards active compounds, which were near 1.6% of everything screened.

SMILES	KCNQ2 block	KCNQ2 enhance
COc1cccc(CNn2cnnc2)c1O	-5.64	.
CC(=O)NCCc1nc2cc(NC(=O)c3cccc([N+](=O)[O-])c3)ccc2n1C	.	/
COCCn1c(SCC(=O)Nc2ccc(F)cc2F)nc2c([nH]c3ccccc32)c1=O	.	.
O=C(c1cc(-c2ccccn2)nc2ccc(Cl)cc12)N1CCN(CCc2ccccc2)CC1	-5.65	.
Cn1c(Cc2cccs2)nnc1SCC(=O)Nc1ccccc1F	.	/
O=C(c1ccc(C(F)(F)F)cc1)C1CCCN(C(=O)CN2CCCC2=O)C1 (stereo not drawn)	.	.
O=C(Nc1ncccn1)c1cc(-c2cccc(Br)c2)nc2ccccc12	.	/
Cc1ccc([N+](=O)[O-])cc1NC(=O)CN(C1CCCCC1)S(=O)(=O)c1ccc(Cl)cc1	-7.9	.
O=C(C1CCN(C2CCN(CC3CC=CCC3)CC2)CC1)N1CCOCC1 (stereo not drawn)	.	/
Cc1cc(-c2ccc(S(=O)(=O)N(C)c3ccc(C)c(C)c3)s2)on1	-6.71	.
COc1ccc(CNC(=O)c2nccnc2CO)cc1	.	.
Cc1[nH]n(-c2ccccc2)c(=O)c1C(C[N+](=O)[O-])c1ccccc1Cl (stereo not drawn)	.	/
O=C(CSc1nnc(Cc2ccccc2)n1Cc1ccco1)NC12CC3CC(CC(C3)C1)C2	-7.7	.
COc1ccc(CCn2ccc(O)c(Cc3c(F)cccc3Cl)c2=O)cc1OC	.	.
O=C(c1cc(-c2ccc(Cl)s2)nc2ccccc12)N1CCCC1	.	.
O=C(N/N=C/c1c[nH]c2ccccc12)c1sc2ccccc2c1Cl	.	/
O=C(Oc1ccccc1)n1c(=S)oc2ccccc21	.	.
O=C(NCCC1CCCCN1S(=O)(=O)c1ccccc1)C(=O)NC1CCCC1 (stereo not drawn)	.	.
COc1ccc(OCC(=O)N2CCN(c3nnc(-c4ccc(C)cc4)c4ccccc34)CC2)cc1	.	/
CCN(CC)S(=O)(=O)c1cc(C(=O)OCC(=O)NC2CCCc3ccccc32)ccc1C (stereo not drawn)	-7.71	.
CC(=O)Nc1ccc2c(c1)CCc1ccccc1-2	.	/
O=C(COc1ccc(C(=O)NCCN2CCOCC2)cc1)Nc1cccc(C(F)(F)F)c1	-5.7	.
COc1ccc(C2=Nc3ccc(C)cc3C(c3ccccc3)N2CC(=O)NN)cc1 (stereo not drawn)	.	.
Cc1cc(C)n(C(=O)CCCn2cc([N+](=O)[O-])cn2)n1	.	.
CC(NCC(O)COc1ccccc1)C1COc2ccccc2O1 (stereo not drawn)	.	.
SMILES	KCNQ2 block	KCNQ2 enhance
CCCCN(C(=O)c1cccc(S(=O)(=O)N2CCN(C)CC2)c1)c1c(N)n(CCC)c(=O)[nH]c1=O	.	/
O=C(N1CCC(n2nc(-c3ccccc3)oc2=O)CC1)C1(c2ccc(Cl)cc2)CC1	-8.2	.
Cn1ncc(C#N)c1/N=C/N(Cc1ccccc1)Cc1ccccc1	-5.71	.
N=c1c(S(=O)(=O)c2ccc(Cl)cc2)cc2c(=O)n3ccccc3nc2n1C1CCCCC1	.	/
COc1ccc(C)cc1S(=O)(=O)N(CC(=O)Nc1cccc([N+](=O)[O-])c1)c1ccccc1	.	.
OC(COc1ccc(C2C=CCC2)cc1)CN1CCCCC1 (stereo not drawn)	.	.
CCN(CC(=O)NCc1ccc(F)cc1)C(=O)c1oc2ccccc2c1C	.	/
COC(=O)c1ccc2c(=O)n(CCN3CCOCC3)c(SCC(=O)Nc3ccccc3Cl)nc2c1	-6.2	.
Cc1cccc(N=Nc2ccc(O)c3ncccc23)c1	.	6.9
On1nnc2c3ccccc3c3ccccc3c21	.	.
CC1(c2nnc(Cc3ccccc3)o2)CC(c2ccc([N+](=O)[O-])cc2)=NO1 (stereo not drawn)	.	/
COc1ccc(OC)c(NC(=O)CN(Cc2ccc(F)cc2)C2CCCCC2)c1	-7.9	.
O=C1CC(c2ccc(Br)cc2)NC(c2ccc(Br)cc2)C1c1ccccc1 (stereo not drawn)	-5.7	.
C/C(=N\Nc1nc(C)c(C)s1)c1ccc([N+](=O)[O-])cc1	.	5.4
O=C(NCCc1ccc(C(F)(F)F)cc1)c1ccc(Cl)nc1	.	.
CC1CCN(C(=O)N2c3ccccc3Sc3ccccc32)CC1	.	/
O=C(CCN1C(=O)S/C(=C\c2ccc(F)cc2)C1=O)Nc1ccc(O)cc1C(=O)O	.	.
Cc1cccc(N2CCN(C(=O)CCNS(=O)(=O)c3ccc4c(c3)oc(=O)n4C)CC2)c1C	.	/
O=C(CCc1ccccc1)c1c(O)cc(O)cc1O	-8.23	.
CC(/C=C1\SC(=S)N(NC(=O)c2ccccc2C)C1=O)=C\c1ccccc1	.	/
CCOC(=O)c1c(CN(C)C)n(-c2ccccc2)c2cc(Br)c(OC)cc12	-6.2	.

Bioassay records from PubChem.
